# Reference: PubChem BioAssay (EPA / NIEHS)
# Inconclusive results are not listed. Active and inactive are the calls of the source. The calls were made as follows, unless noted: active = hit-call score of the fitted dose curve at least 0.9, where 1 is the maximum; inconclusive = response in the unintended direction; inactive = score below 0.9.
# Tests used:
# [1] = target: human Peroxisome Proliferator-activated Receptor alpha (PPARa), PPARA (gene 5465) (UniProt Q07869); test: ATG_PPARa_TRANS: Attagene TRANS-FACTORIAL HepG2 Assay for human Peroxisome Proliferator-activated Receptor alpha (PPARa) (AID 2283001);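 as to AC50: potency for gain of reporter signal over DMSO so agonist or activator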
# In short: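 Reporter transcripts from GAL4-UAS units in transfected HepG2 were quantified 24 h after dosing. Detection used reverse transcription, PCR, fluorescent primer extension and capillary electrophoresis, with DMSO as baseline.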
# [2] = target: human Peroxisome Proliferator-activated Receptor delta (PPARd), PPARD (gene 5467) (UniProt Q03181); test: ATG_PPARd_TRANS: Attagene TRANS-FACTORIAL HepG2 Assay for human Peroxisome Proliferator-activated Receptor delta (PPARd) (AID 2283002)
# In short: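 Read-out is induced reporter mRNA, quantified by RT-PCR with fluorescent labelling and capillary electrophoresis after 24 h dosing. Cells are HepG2 transiently carrying multiple GAL4-UAS reporter units driven by exogenous NR-GAL4 chimeras; DMSO serves as baseline.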
# [3] = read-out: Intercellular Adhesion Molecule 1 (ICAM1), ICAM1 (gene 3383); test: BSK_3C_ICAM1: BioMAP Diversity Plus: 3C Assay for Intercellular Adhesion Molecule 1 (ICAM1) Biomarker Activity (AID 2283003; active = hit-call score of the fitted dose curve at least 0.9, where 1 is the maximum; inactive = score below 0.9); conditions: primary human endothelial cells (HUVEC); actives raise or lower the signal
# In short: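 Human vascular endothelial primary cells, 3C conditions, 24 h treatment. ICAM-1 by ELISA.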
# [4] = target: Peroxisome proliferator-activated receptor gamma (Homo sapiens) (UniProt P37231); test: ATG_PPARg_TRANS: Attagene TRANS-FACTORIAL HepG2 Assay for human Peroxisome Proliferator-activated Receptor-gamma (PPARg) (AID 2283007)
# In short: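 Endpoint reflects upward reporter mRNA change versus DMSO controls. Setup: transiently transfected HepG2, GAL4-UAS reporters driven by chimeric NR-Gal4, 24 h incubation, RT-PCR with capillary electrophoresis read-out.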
# [5] = target: Nuclear receptor subfamily 1 group I member 2 (Homo sapiens) (UniProt O75469); test: ATG_PXR_TRANS: Attagene TRANS-FACTORIAL HepG2 Assay for human Pregnane X Receptor (PXR) (AID 2283008)
# In short: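 HepG2 cells transiently transfected with GAL4-UAS reporter units and PXR-Gal4 chimera, exposed 24 h. Reporter mRNA quantified by RT-PCR, fluorescent labelling, HpaI digestion and capillary electrophoresis; gain of signal vs DMSO.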
# [6] = target: human Retinoic Acid Receptor gamma (RARg), RARG (gene 5916) (UniProt P13631); test: ATG_RARg_TRANS: Attagene TRANS-FACTORIAL HepG2 Assay for human Retinoic Acid Receptor gamma (RARg) (AID 2283009)
# In short: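 HepG2, RARg-GAL4 TRANS system, 24 h exposure; reporter mRNA by RT-PCR + CE fluorescence; increase over DMSO.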
# [7] = target: human RAR-related Orphan Receptor beta (RORb), RORB (gene 6096) (UniProt Q92753); test: ATG_RORb_TRANS: Attagene TRANS-FACTORIAL HepG2 Assay for human RAR-related Orphan Receptor beta (RORb) (AID 2283010)
# In short: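 In this TRANS-format test, human HepG2 cells express chimeric NR-Gal4 fusion proteins driving GAL4-UAS reporters. After 24 h dosing, reporter transcripts are measured by fluorescent RT-PCR/capillary electrophoresis, with DMSO as negative control.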
# [8] = target: human RAR-related Orphan Receptor gamma (RORg), RORC (gene 6097) (UniProt P51449); test: ATG_RORg_TRANS: Attagene TRANS-FACTORIAL HepG2 Assay for human RAR-related Orphan Receptor gamma (RORg) (AID 2283011)
# In short: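 Reporter transcripts from a transfected RORg-GAL4 chimera in HepG2 cells were quantified 24 h after dosing by RT-PCR, 6-FAM labelling, HpaI digestion and capillary electrophoresis; increases over DMSO baseline were fitted.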
# [9] = target: Retinoic acid receptor RXR-alpha (Homo sapiens) (UniProt P19793); test: ATG_RXRa_TRANS: Attagene TRANS-FACTORIAL HepG2 Assay for human Retinoid X Receptor alpha (RXRa) (AID 2283012)
# In short: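 Cells (HepG2) carried transiently transfected GAL4-responsive reporter units. Following a 24 h chemical incubation, reporter mRNA induction was read via RT-PCR fragment analysis; DMSO served as negative control and baseline.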
# [10] = target: human Retinoid X Receptor beta (RXRb), RXRB (gene 6257) (UniProt P28702); test: ATG_RXRb_TRANS: Attagene TRANS-FACTORIAL HepG2 Assay for human Retinoid X Receptor beta (RXRb) (AID 2283013)
# In short: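 Multiplexed TRANS reporter assay in HepG2; 24 h dosing; reporter mRNA by RT-PCR/CE fluorescence; gain-of-signal relative to DMSO.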
# [11] = target: human Thyroid Receptor alpha (THRa1), THRA (gene 7067) (UniProt P10827); test: ATG_THRa1_TRANS: Attagene TRANS-FACTORIAL HepG2 Assay for human Thyroid Receptor alpha (THRa1) (AID 2283014)
# In short: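 Transcripts from GAL4-UAS-driven reporters, measured after 24 h compound exposure by RT-PCR plus capillary electrophoresis of 6-FAM-labeled fragments, were fitted for gain of signal relative to DMSO. Cells: transiently transfected HepG2 expressing NR-Gal4 chimeras.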
# [12] = read-out: E-selectin (Homo sapiens) (UniProt P16581); test: BSK_3C_Eselectin: BioMAP Diversity Plus: 3C Assay for Eselectin Biomarker Activity (AID 2283015; active = hit-call score of the fitted dose curve at least 0.9, where 1 is the maximum; inactive = score below 0.9;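 also: cell surface E-selectin protein quantified by ELISA 24 h after dosing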); conditions: primary human endothelial cells (HUVEC); actives raise or lower the signal
# In short: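 E-selectin ELISA readout, fitted bidirectionally relative to DMSO, taken 24 h post-dosing in HUVEC cultures of the 3C system. Overt cytotoxicity tracked with sulforhodamine B staining of parallel wells.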
# [13] = read-out: Monocyte Chemoattractant Protein-1 (MCP1), CCL2 (gene 6347); test: BSK_3C_MCP1: BioMAP Diversity Plus: 3C Assay for Monocyte Chemoattractant Protein-1 (MCP1) Biomarker Activity (AID 2283017; active = hit-call score of the fitted dose curve at least 0.9, where 1 is the maximum; inactive = score below 0.9); conditions: primary human endothelial cells (HUVEC); actives raise or lower the signal
# In short: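 MCP-1 was measured by ELISA 24 h after dosing in primary HUVEC 3C cultures and fitted in both directions relative to DMSO; cytotoxicity was checked by SRB total-protein staining in parallel wells.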
# [14] = read-out: Monocyte Chemoattractant Protein-1 (MCP1), CCL2 (gene 6347); test: BSK_4H_MCP1: BioMAP Diversity Plus: 4H Assay for Monocyte Chemoattractant Protein-1 (MCP1) Biomarker Activity (AID 2283018; active = hit-call score of the fitted dose curve at least 0.9, where 1 is the maximum; inactive = score below 0.9); conditions: primary human endothelial cells (HUVEC); actives raise or lower the signal
# In short: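 Readout: MCP-1 ELISA on compound-treated HUVEC, sampled 24 h post-dosing. Baseline and negative control DMSO; bidirectional fit. Overt toxicity checked alongside by sulforhodamine B protein staining at time of biomarker measurement.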
# [15] = target: human Retinoic Acid Receptor beta (RARb), RARB (gene 5915) (UniProt P10826); test: ATG_RARb_TRANS: Attagene TRANS-FACTORIAL HepG2 Assay for human Retinoic Acid Receptor beta (AID 2283004)
# In short: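 Induction of reporter mRNA from a chimeric RARb-Gal4 construct was measured by RT-PCR, FAM labelling, HpaI digestion and capillary electrophoresis. Measurements followed 24 h compound treatment of transiently transfected human HepG2 liver cells, with DMSO as baseline.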
# [16] = target: Retinoic acid receptor alpha (Homo sapiens) (UniProt P10276); test: ATG_RARa_TRANS: Attagene TRANS-FACTORIAL HepG2 Assay for human Retinoic Acid Receptor alpha (RARa) (AID 2283005)
# In short: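 Reporter transcripts, measured by RT-PCR with fluorescent labeling and capillary electrophoresis after 24 h dosing, reflect activity of an exogenous human RARa–GAL4 fusion in transiently transfected HepG2. Fitted for increase relative to DMSO.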
# [17] = read-out: Interleukin-1 alpha (IL1a), IL1A (gene 3552); test: BSK_BE3C_IL1a: BioMAP Diversity Plus: BE3C Assay for Interleukin-1 alpha (IL1a) Biomarker Activity (AID 2283016; active = hit-call score of the fitted dose curve at least 0.9, where 1 is the maximum; inactive = score below 0.9); conditions: primary human bronchial epithelial cells; actives raise or lower the signal
# In short: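 Cultures of primary human bronchial epithelial cells receive test chemical. After 24 h, IL-1a is quantified by ELISA, while parallel wells are fixed in TCA and SRB-stained for total protein. Changes in either direction are fitted relative to DMSO.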
# [18] = BSK_3C_Proliferation: Cell Proliferation Assessment in the BioMAP Diversity Plus: 3C Assay (AID 2283006; active = hit-call score of the fitted dose curve at least 0.9, where 1 is the maximum; inactive = score below 0.9;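 also: potency may reflect either rise or fall in cell number versus DMSO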); conditions: primary human endothelial cells (HUVEC)
# In short: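 Proliferation of human vascular endothelial primary cells after 48 h dosing, quantified as SRB-stained protein at 560 nm relative to DMSO.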
# [19] = read-out: Human Leukocyte Antigen - DR isotype (HLADR), HLA-DRA (gene 3122); test: BSK_3C_HLADR: BioMAP Diversity Plus: 3C Assay for Human Leukocyte Antigen - DR isotype (HLADR) Biomarker Activity (AID 2283019; active = hit-call score of the fitted dose curve at least 0.9, where 1 is the maximum; inactive = score below 0.9); conditions: primary human endothelial cells (HUVEC); actives raise or lower the signal
# In short: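 Bidirectional fitting against DMSO was applied to the HLA-DR ELISA signal from human umbilical vein endothelial cells, 24 h post-dose. Cytotoxicity came from parallel SRB total-protein staining; 3C proliferation was counted by SRB at 48 h.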
# Sequence of Nuclear receptor subfamily 1 group I member 2 (Homo sapiens) (O75469 whole entry, looked up, the tested form may be a part): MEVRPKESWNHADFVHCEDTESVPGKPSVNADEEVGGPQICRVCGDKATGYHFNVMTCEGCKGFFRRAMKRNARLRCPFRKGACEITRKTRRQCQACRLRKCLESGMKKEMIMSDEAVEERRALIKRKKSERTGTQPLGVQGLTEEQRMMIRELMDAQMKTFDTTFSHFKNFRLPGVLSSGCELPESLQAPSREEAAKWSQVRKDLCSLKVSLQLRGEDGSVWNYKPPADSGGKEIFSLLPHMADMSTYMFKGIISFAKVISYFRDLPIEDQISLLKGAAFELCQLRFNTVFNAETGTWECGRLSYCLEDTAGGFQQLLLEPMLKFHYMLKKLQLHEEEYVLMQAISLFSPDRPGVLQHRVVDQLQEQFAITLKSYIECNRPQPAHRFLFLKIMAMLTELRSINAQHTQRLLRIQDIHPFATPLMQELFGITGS
# Sequence of human Retinoic Acid Receptor gamma (RARg), RARG (gene 5916) (P13631 whole entry, looked up, the tested form may be a part): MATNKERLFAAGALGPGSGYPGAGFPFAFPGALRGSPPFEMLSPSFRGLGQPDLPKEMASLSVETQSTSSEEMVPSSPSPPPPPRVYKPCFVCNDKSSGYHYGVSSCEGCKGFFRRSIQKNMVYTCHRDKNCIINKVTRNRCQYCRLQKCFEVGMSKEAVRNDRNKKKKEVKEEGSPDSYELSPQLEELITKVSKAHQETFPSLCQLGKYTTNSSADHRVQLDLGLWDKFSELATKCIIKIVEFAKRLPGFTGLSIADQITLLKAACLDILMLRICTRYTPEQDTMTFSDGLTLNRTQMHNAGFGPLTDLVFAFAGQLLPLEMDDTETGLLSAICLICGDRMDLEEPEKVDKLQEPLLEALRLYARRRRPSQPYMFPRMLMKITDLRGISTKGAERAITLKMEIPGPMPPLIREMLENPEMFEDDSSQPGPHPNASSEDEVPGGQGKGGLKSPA
# Sequence of Peroxisome proliferator-activated receptor gamma (Homo sapiens) (P37231 whole entry, looked up, the tested form may be a part): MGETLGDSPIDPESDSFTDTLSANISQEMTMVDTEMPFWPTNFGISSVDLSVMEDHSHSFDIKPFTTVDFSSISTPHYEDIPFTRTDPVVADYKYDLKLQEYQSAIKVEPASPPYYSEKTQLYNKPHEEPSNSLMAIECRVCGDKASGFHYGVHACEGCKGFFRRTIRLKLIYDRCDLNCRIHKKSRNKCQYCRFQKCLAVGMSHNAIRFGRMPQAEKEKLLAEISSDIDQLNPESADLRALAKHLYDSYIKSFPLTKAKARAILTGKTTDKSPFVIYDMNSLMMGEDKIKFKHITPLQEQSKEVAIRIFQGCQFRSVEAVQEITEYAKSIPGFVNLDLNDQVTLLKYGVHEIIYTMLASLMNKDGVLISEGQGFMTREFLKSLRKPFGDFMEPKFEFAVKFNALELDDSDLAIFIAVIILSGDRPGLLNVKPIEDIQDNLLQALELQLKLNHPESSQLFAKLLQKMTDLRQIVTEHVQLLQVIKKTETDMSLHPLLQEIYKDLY
# Sequence of Retinoic acid receptor RXR-alpha (Homo sapiens) (P19793 whole entry, looked up, the tested form may be a part): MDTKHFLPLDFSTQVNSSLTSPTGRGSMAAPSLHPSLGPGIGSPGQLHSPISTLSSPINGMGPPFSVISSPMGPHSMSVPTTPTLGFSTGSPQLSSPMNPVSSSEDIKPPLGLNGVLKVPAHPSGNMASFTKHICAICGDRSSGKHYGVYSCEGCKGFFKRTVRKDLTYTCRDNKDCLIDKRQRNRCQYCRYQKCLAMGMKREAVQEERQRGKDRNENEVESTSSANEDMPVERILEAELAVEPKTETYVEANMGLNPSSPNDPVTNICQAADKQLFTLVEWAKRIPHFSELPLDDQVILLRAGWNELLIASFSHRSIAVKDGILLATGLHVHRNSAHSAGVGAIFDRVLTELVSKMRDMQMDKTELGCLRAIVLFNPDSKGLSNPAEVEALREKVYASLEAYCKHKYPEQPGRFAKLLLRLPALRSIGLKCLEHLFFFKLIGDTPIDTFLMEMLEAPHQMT
# Sequence of human Retinoid X Receptor beta (RXRb), RXRB (gene 6257) (P28702 whole entry, looked up): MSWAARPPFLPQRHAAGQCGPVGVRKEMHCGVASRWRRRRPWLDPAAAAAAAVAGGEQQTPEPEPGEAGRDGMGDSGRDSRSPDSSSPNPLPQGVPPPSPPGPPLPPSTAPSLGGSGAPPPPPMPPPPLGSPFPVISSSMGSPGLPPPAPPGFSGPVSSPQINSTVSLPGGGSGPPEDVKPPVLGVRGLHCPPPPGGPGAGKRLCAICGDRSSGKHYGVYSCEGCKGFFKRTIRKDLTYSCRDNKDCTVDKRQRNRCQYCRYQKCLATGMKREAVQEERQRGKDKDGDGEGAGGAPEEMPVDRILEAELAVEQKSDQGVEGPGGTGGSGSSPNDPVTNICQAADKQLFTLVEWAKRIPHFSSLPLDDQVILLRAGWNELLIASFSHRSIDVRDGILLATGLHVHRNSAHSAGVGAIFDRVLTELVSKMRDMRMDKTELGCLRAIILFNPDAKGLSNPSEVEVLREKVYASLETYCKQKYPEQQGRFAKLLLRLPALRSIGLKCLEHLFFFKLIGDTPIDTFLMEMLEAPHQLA
# Sequence of human Retinoic Acid Receptor beta (RARb), RARB (gene 5915) (P10826 whole entry, looked up, the tested form may be a part): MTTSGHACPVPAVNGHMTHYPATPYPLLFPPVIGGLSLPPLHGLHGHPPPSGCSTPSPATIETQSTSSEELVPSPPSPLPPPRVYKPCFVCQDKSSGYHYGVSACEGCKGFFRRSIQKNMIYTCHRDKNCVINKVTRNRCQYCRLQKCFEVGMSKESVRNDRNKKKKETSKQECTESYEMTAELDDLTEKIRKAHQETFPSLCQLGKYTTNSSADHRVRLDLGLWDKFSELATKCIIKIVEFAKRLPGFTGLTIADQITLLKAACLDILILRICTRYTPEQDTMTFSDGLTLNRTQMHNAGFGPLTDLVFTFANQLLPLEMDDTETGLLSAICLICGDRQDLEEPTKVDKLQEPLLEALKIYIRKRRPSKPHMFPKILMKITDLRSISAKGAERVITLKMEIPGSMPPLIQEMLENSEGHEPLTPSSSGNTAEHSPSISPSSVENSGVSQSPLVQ
# Sequence of human Thyroid Receptor alpha (THRa1), THRA (gene 7067) (P10827 whole entry, looked up, the tested form may be a part): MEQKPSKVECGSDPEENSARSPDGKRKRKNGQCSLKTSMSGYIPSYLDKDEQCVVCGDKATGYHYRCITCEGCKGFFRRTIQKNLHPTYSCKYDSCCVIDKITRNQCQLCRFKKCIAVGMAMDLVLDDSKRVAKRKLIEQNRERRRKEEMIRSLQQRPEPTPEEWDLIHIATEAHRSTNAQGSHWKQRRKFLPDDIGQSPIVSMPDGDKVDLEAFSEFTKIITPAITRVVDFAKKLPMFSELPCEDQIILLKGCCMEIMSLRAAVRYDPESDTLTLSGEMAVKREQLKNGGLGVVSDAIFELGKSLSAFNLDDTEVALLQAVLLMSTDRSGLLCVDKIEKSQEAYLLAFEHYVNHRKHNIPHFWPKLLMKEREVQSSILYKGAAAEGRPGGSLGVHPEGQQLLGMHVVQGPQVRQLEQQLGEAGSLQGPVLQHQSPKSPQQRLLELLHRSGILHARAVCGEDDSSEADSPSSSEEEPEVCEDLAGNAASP
# Sequence of human Peroxisome Proliferator-activated Receptor alpha (PPARa), PPARA (gene 5465) (Q07869 whole entry, looked up, the tested form may be a part): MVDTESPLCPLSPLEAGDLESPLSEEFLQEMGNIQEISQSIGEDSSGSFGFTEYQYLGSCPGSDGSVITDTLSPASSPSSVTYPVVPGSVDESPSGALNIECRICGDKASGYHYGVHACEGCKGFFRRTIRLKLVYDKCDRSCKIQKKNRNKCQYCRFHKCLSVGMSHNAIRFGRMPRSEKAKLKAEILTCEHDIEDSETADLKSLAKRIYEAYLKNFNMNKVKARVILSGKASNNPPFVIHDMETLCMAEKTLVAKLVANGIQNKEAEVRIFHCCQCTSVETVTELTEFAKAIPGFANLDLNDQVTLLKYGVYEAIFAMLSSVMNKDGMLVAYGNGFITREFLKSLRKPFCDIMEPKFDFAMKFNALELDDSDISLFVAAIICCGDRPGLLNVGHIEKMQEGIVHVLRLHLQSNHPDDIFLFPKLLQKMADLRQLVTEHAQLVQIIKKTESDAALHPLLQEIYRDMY
# Sequence of human Peroxisome Proliferator-activated Receptor delta (PPARd), PPARD (gene 5467) (Q03181 whole entry, looked up, the tested form may be a part): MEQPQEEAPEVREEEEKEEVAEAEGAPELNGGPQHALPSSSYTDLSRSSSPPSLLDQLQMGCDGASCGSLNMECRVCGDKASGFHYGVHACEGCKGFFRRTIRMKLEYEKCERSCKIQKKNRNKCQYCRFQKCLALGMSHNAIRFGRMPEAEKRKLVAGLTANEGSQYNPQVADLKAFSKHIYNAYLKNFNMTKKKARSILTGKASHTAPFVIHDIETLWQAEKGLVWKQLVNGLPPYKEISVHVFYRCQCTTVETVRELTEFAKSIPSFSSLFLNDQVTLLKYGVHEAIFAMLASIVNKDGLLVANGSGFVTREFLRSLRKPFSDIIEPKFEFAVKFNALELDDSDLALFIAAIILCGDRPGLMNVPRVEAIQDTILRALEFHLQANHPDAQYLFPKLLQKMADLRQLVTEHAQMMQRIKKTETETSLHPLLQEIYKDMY
# Sequence of E-selectin (Homo sapiens) (P16581 whole entry, looked up): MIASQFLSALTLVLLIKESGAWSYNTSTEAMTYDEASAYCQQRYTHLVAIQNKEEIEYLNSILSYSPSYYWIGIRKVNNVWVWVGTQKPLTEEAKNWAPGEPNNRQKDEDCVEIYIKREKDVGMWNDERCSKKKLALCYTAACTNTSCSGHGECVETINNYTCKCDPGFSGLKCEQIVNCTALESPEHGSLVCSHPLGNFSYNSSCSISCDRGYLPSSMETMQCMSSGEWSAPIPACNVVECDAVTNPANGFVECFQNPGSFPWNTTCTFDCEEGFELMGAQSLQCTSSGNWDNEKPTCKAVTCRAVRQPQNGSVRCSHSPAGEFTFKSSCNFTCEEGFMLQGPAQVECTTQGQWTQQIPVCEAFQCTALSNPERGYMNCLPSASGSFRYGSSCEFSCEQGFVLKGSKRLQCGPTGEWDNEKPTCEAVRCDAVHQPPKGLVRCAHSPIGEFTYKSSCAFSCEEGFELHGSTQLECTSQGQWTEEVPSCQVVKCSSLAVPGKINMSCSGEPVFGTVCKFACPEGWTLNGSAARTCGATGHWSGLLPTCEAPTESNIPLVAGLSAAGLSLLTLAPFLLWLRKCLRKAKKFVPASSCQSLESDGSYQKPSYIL
smiles,measurement,setting,value
O=C(Cl)C(F)(F)C(F)(F)C(F)(F)C(F)(F)C(F)(F)C(F)(F)C(F)(F)F,AC50,[1],10.8 µM (active)
same,outcome,[2],inactive
same,outcome,[3],inactive
same,AC50,[4],55.1 µM (active)
same,outcome,[5],inactive
same,outcome,[6],inactive
same,outcome,[7],inactive
same,outcome,[8],inactive
same,outcome,[9],inactive
same,AC50,[10],34.6 µM (active)
same,outcome,[11],inactive
same,outcome,[12],inactive
same,outcome,[13],inactive
same,outcome,[14],inactive
CCCCCCCCn1sc(Cl)c(Cl)c1=O,outcome,[1],inactive
same,outcome,[2],inactive
same,AC50,[4],11.1 µM (active)
same,outcome,[5],inactive
same,outcome,[8],inactive
CCCCCCCCCCCCC[N+](C)(C)Cc1ccccc1,outcome,[1],inactive
same,outcome,[2],inactive
same,outcome,[15],inactive
same,outcome,[16],inactive
same,outcome,[4],inactive
same,outcome,[5],inactive
same,outcome,[9],inactive
same,outcome,[10],inactive
same,outcome,[11],inactive
CCn1c2ccccc2c2ccccc21,outcome,[1],inactive
same,outcome,[2],inactive
same,outcome,[15],inactive
same,outcome,[16],inactive
same,outcome,[4],inactive
same,AC50,[5],10.3 µM (active)
same,outcome,[6],inactive
same,AC50,[10],13.3 µM (active)
same,outcome,[11],inactive
C=CC(=O)OCC(F)(F)C(F)(F)C(F)(F)C(F)(F)C(F)(F)C(F)(F)C(F)(F)C(F)F,outcome,[1],inactive
same,outcome,[2],inactive
same,outcome,[3],inactive
same,AC50,[4],37.6 µM (active)
same,outcome,[5],inactive
same,outcome,[7],inactive
same,outcome,[9],inactive
same,outcome,[10],inactive
same,outcome,[12],inactive
same,outcome,[17],inactive
same,outcome,[13],inactive
same,outcome,[14],inactive
F[Si-2](F)(F)(F)(F)F,outcome,[1],inactive
same,outcome,[2],inactive
same,outcome,[15],inactive
same,outcome,[5],inactive
same,outcome,[8],inactive
same,outcome,[10],inactive
same,outcome,[11],inactive
CCCCCCCCCCCCCC[P+](CCCC)(CCCC)CCCC,outcome,[1],inactive
same,outcome,[2],inactive
same,outcome,[4],inactive
same,outcome,[5],inactive
same,outcome,[10],inactive
O=C1c2ccccc2C(=O)c2c(Cl)cccc21,outcome,[1],inactive
same,outcome,[2],inactive
same,outcome,[16],inactive
same,outcome,[4],inactive
same,AC50,[5],2.73 µM (active)
same,outcome,[6],inactive
same,AC50,[10],28.4 µM (active)
same,outcome,[11],inactive
C=C(C)CCCC,outcome,[1],inactive
same,outcome,[2],inactive
same,outcome,[15],inactive
same,outcome,[16],inactive
same,outcome,[6],inactive
same,outcome,[8],inactive
same,outcome,[10],inactive
same,outcome,[11],inactive
Oc1ccc2c(c1)CCC2,outcome,[1],inactive
same,outcome,[2],inactive
same,outcome,[15],inactive
same,outcome,[16],inactive
same,outcome,[4],inactive
same,outcome,[6],inactive
same,outcome,[9],inactive
same,outcome,[10],inactive
same,outcome,[11],inactive
C[Si](C)O[Si](C)C,outcome,[1],inactive
same,outcome,[2],inactive
same,outcome,[15],inactive
same,outcome,[6],inactive
same,outcome,[8],inactive
CC(C)CC=C(C=O)c1ccccc1,outcome,[1],inactive
same,outcome,[2],inactive
same,AC50,[4],39.5 µM (active)
same,AC50,[5],0.891 µM (active)
same,outcome,[10],inactive
CCN(CC)c1ccc(N=Nc2ccccc2)cc1,outcome,[1],inactive
same,outcome,[2],inactive
same,outcome,[3],inactive
same,AC50,[18],12 µM (active)
same,AC50,[4],4.67 µM (active)
same,outcome,[6],inactive
same,outcome,[9],inactive
same,outcome,[10],inactive
same,outcome,[11],inactive
same,outcome,[12],inactive
same,AC50,[13],30.6 µM (active)
same,AC50,[14],13.2 µM (active)
same,AC50,[19],11.5 µM (active)
